From PubChem
Compounds with a hit are over-represented: about 6.2% of the library has one in this group of screens.
Luc counter: Kinase-Glo luciferase inhibition (counter-screen). Q27757. Kinase-Glo luciferase, ATP luminescence, 8 min. Potency, µM (doses to about 38.3 µM), without a hit: at the top dose activity change, negative = inhibition, most hits filed as inhibitors. 0.28% of 200,000 active; also: nearly all actives have a fitted effect of over 60% in size
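Compound is pinned into ATP-containing buffer (10 uM ATP, imidazole pH 7.2, 7 mM MgCl2). Kinase-Glo luciferase reagent is then added. Light output is recorded following an 8-min room-temperature incubation.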
RORgamma inh: inhibitors of mouse ROR gamma transcriptional activity | 5.4% of 310,000 active | Potency, µM (highest dose often 53.6 µM), inactives show at the highest dose activity change, negative = inhibition, hits mostly inhibitors | Drosophila S2 Gal4-RORgamma UAS-luciferase reporter, 20 h | P51450; also: nearly all actives have a fitted effect of over 60% in size
Target sequence (P51450 whole entry, looked up, the tested form may be a part): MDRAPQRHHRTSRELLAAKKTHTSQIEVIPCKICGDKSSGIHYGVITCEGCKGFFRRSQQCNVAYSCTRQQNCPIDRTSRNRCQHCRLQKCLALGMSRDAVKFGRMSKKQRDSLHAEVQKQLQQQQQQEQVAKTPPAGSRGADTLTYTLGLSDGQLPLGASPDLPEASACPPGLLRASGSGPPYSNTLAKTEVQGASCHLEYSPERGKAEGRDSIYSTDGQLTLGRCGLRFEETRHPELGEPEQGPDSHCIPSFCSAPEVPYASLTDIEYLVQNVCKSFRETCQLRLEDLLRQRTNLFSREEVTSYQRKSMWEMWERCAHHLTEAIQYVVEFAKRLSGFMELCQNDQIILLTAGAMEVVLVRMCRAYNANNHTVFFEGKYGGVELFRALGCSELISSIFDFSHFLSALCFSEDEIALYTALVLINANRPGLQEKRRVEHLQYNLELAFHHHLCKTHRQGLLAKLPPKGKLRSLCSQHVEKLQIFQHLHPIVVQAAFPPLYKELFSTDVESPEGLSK
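Using a luciferase readout, inhibitors were identified by reduced reporter activity in Drosophila cells coexpressing a copper-inducible Gal4–ROR gamma fusion and UAS-driven Photinus luciferase, incubated 20 hr after 700 uM copper sulfate.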
Gal4-VP16 FLuc: counter-screen for ROR gamma inhibitors: Gal4-VP16 reporter | 3.5% of 310,000 active | Potency, µM (top dose mostly 53.6 µM), for inactives: at the top dose activity, negative = inhibition, actives largely listed as inhibitors | Drosophila S2 Gal4-VP16 UAS-luciferase, luminescence, 20 h;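 also: Gal4-VP16 expression switched on by copper sulfate through the metallothionein promoter; nearly all actives have a fitted effect of over 50% in size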
Starred values were filed as active, the others as inactive; ? = inconclusive; . = not tested or not shown; [ ] = dose if it differs, or a comment. Calls follow the shape of the dose curve; as a rule, active = well fitted curve in the direction sought with a large enough effect; inconclusive = small, poorly fitted or top-dose-only effect, or another doubt; inactive = no such curve, though single readings can be large; an effect the other way counts as inactive or inconclusive. % is scaled to controls: 0 for no effect and ±100 for the full control effect; potency is read from the fitted curve at half-maximal effect.

SMILES	Luc counter	RORgamma inh	Gal4-VP16 FLuc
CC(=O)c1cccc(NC(=S)N2CCC(Cc3ccccc3)CC2)c1	1%	14µM*	-71%
COc1ccc(CCC(=O)NCCCNC(=O)CCc2ccc(OC)cc2)cc1	-3%	10%	0%
CC1(C)Cc2ccccc2-c2nnnn21	-10%	10%	-4%
CC(C)CNS(=O)(=O)c1ccc(CCC(=O)N2CCC(C(N)=O)CC2)cc1	2%	-26%	0%
COc1ccc(Br)cc1C1CC(=O)N2CN(C)CSC2=C1C#N (configuration not stated)	0%	16µM*	-2%
Cc1[nH]nc2c1C1(CCN(C(=O)c3ccccc3)CC1)C(C#N)=C(N)O2	-3%	-3%	1%
Oc1ccc(-c2cc(-c3ccc(O)cc3)nc(-c3ccccc3)n2)cc1	.	-15%	-6%
Cc1nc2ccccc2nc1OCc1cccc([N+](=O)[O-])c1	0%	2%	-12%
Cc1ccccc1C(=O)NN1CC(C(=O)OCc2ccc(Cl)c(Cl)c2)CC1=O (configuration not stated)	.	15%	4%
CNC(=O)N(O)C1N(/N=C/c2ccccc2OC)C(=S)SC1(C)C (configuration not stated)	.	-6%	0%
COc1ccc(C(=O)NC2CCN(CC(=O)NCc3ccccc3)CC2)cc1	.	-2%	7%
COc1ccc2c(c1)C(=O)[C@@H](OC(=O)NS(=O)(=O)c1ccc(F)cc1)[C@H](c1ccc(OC)c(Br)c1)O2	-2%	-19%	7%
Cn1cccc1/C=N/N1CCN(Cc2ccc(Cl)cc2)CC1	.	?	-21%
Cc1ccc(NC(=S)NCc2ccccc2)c(C)c1	.	5µM*	7.1µM*
Cc1nc(NC2CCCCC2)c2nc(-c3ccccc3)n(C(C)CN(C)C)c2n1 (configuration not stated)	0%	10µM*	-1%
O=Nc1ccc(O)c2ncccc12	.	1.6µM*	5.6µM*
O=C(NCc1cccnc1)C1CCCN(Cc2cnn(-c3ccccc3)c2-n2cccc2)C1 (configuration not stated)	6%	-4%	-6%
CN1CCN(C(=O)/C(=C/c2cccc([N+](=O)[O-])c2)NC(=O)c2ccccc2)CC1	.	10%	-1%
CCc1nc2c(cnn2-c2ccc(Cl)cc2)c(=O)n1-c1ccc2c(c1)OCCO2	2%	-3%	7%
COc1ccccc1/C=N/NC(=O)c1cccc(OC(F)(F)C(F)F)c1	2%	-43%	4%
CCS(=O)(=O)NCCc1csc(C)n1	-1%	-10%	-4%
O=C(O)c1cccc(CN2C(=O)S/C(=C/c3cccc([N+](=O)[O-])c3)C2=O)c1	.	5.6µM*	7.1µM*
Cc1cc(Br)ccc1OCC(=O)NNC(=O)C(=O)Nc1ccccc1	2%	-12%	-4%
CCCc1nn2c(=O)cc(CSCC(=O)Nc3nnc(CC)s3)nc2s1	.	-3%	4%
Cc1ccc(OCc2nnc(SCC(=O)c3cccc([N+](=O)[O-])c3)n2C)cc1	3%	2µM*	?
SMILES	Luc counter	RORgamma inh	Gal4-VP16 FLuc
CNNC(=S)Nc1ccc(Cl)cc1	.	?	16%
CCCNC(=S)N1CCN(C(c2ccccc2)c2ccccc2)CC1	3%	11µM*	18µM*
CC1(C)OC(=O)C=C[C@@]2(C)C1C[C@@H](O)[C@]1(C)C2CC[C@@]2(C)C(c3ccoc3)OC(=O)[C@H]3O[C@]321 (some centres not stated)	-1%	-13%	-15%
COc1ccc2cc(/C=C/C(=O)c3ccco3)c(Cl)nc2c1	-1%	?	?
CCOC(=O)c1c(NC(=S)Nc2ccc(F)cc2)sc2c1CCC2	-3%	10µM*	?
CNC1C(O)C(OC2C(NC(=O)C(O)CN)CC(N)C(OC3OC(CN)C(O)C(O)C3O)C2O)OCC1(C)O (configuration not stated)	.	11%[10 µM]	0%
O=C(O)CCN=CC1=C(O)CC(c2ccccc2)CC1=O (configuration not stated)	.	-18%	-6%
CCN1CCCC1Cn1c(-c2ccccc2)nc2c(NCc3ccccc3)nc(C)nc21 (configuration not stated)	-2%	-45%	17%
O=C(NC1=NCCS1)c1ccccc1OCc1ccccc1Cl	10%	10µM*	?
CCCCC/C=C\C/C=C\C/C=C\CCCCC(N)=O	1%	-10%	1%
CCOC(=O)CN1C(=O)S/C(=C\c2ccc(-c3ccc(C(=O)O)c(Cl)c3)o2)C1=O	.	-24%	9%
COCCCNC(=S)N/N=C/c1cccc(OC)c1O	.	0.63µM*	1.6µM*
Nc1ccccc1S(=O)(=O)NC1=NCCCCC1	-5%	-2%	2%
O=C(NC(=S)Nc1ccccc1N1CCCCC1)c1ccc(-c2cccc([N+](=O)[O-])c2)o1	1%	0.5µM*	2.2µM*
CCN(CC)S(=O)(=O)c1ccc(Oc2ccc(S(=O)(=O)N(CC)CC)cc2)cc1	-5%	?	7.1µM*
O=c1c(-c2ccc(F)cc2)nc2cnc(Nc3ccccc3)nc2n1C1CC1	-1%	8%	-18%
COC(=O)c1nc(NNC(=O)c2ccccc2)sc1-c1ccccc1	.	14µM*	-26%
Cc1ccc2c(c1)c1nc3ccccc3nc1n2C	.	-19%	-9%
COc1ccccc1NC(=O)COC(=O)c1ccc([N+](=O)[O-])s1	-1%	?	-4%
COCCn1c(=O)c(-c2ccc(OC)cc2)nc2cnc(Oc3ccccc3)nc21	-2%	3%	-1%
S=c1[nH]nc(-c2ccco2)n1C1CCCCC1	-1%	10µM*	?
CC(SC1=NCCN1S(C)(=O)=O)c1ccccc1 (configuration not stated)	.	-25%	5%
CCOC(=O)NC(=O)CSc1nnc(C)s1	3%	-31%	3%
CCCC(C(=O)Nc1ccncc1)c1ccccc1 (configuration not stated)	.	2%	-11%
Cc1[nH]n(-c2ncc(-c3ccccc3)s2)c(=O)c1C(c1ccc(Br)cc1)C(C#N)C#N (configuration not stated)	1%	11µM*	13µM*
SMILES	Luc counter	RORgamma inh	Gal4-VP16 FLuc
Cc1cc(C)cc(OCCNC(=O)C2CCN(S(=O)(=O)c3ccccc3)CC2)c1	.	5%	-5%
COc1ccc(-c2csc(NC(=O)c3ccco3)n2)cc1	0%	?	25%
O=C1/C(=C\c2cccc([N+](=O)[O-])c2O)SC(=S)N1Cc1ccccc1	.	-63%	16µM*
Cc1ccc(NCC(=O)NNC2=NCCC2)c(C)c1	-2%	8.9µM*	11µM*
CN(Cc1ccco1)c1nc(-c2cccc(C#N)c2)nc2ccccc12	-1%	10%	0%
Cc1csc(CN(C)C(=O)C2CCC(=O)N(CCN(C)C)C2)n1 (configuration not stated)	.	-9%	-7%
CCCCOc1ncnc2c1[nH]c1ccccc12	-3%	?	10µM*
CCOC(=O)c1c(NC(=O)C2C3C=CC(C3)C2C(=O)O)sc2c1CCC(C)C2 (configuration not stated)	-5%	6%	-4%
